Source: PubChem BioAssay (NCATS)
Unmarked numbers belong to inactive results. Inconclusive results are not listed. Calls of active or inactive are those of the source. Unless noted, calls follow the shape of the dose curve; as a rule, active = well fitted inhibition curve with a large enough effect; inconclusive = small, poorly fitted or top-dose-only effect; inactive = flat fitted curve, though single readings scatter. Where a SMILES comes first, the peptide text is derived from it. Bridges are numbered along the chain shown (N, C = ends). [ ]: non-standard residue; d: D form. The star is where a group is joined. Dab(CH2SO3H) = N[C@@H](CCNCS(=O)(=O)O)C(=O)O; X3 = CC[C@@H](C)CCCCC(=O)*; Dab = NCC[C@H](N)C(=O)O

Legend:
[1] = Drug repurposing screens with cells derived from glioblastoma tumor samples (AID 1345199); conditions: GBM patient neurospheres viability, ATP luminescence, 48 h; also: nearly all actives have a fitted effect of over 40% in size; also: potency is read from the fitted curve at half-maximal effect; as to activity, negative = cell killing: % is scaled to controls: 0 for no effect and ±100 for the full control effect
Summary of the method: (§1)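 Four patient lines of CD133+ GBM neurospheres were screened at several concentrations; hits were retested in those lines plus three slower-growing GBM lines, using 48-hour treatment and ATP-based viability.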

astro = control astrocytes; experiment: as above; conditions: viability, ATP luminescence, 48 h; series mostly up to 45.9 µM
Summary of the method: as §1

[2] = qHTS assay for small molecule activators of the human pregnane X receptor (PXR) signaling pathway (AID 720659; call rule not given here; also: 0% is about no effect); conditions: DPX-2 HepG2 CYP3A4-luciferase, 24 h; series mostly up to 92.3 µM
[3] = target: Nuclear receptor subfamily 1 group I member 2 (Rattus norvegicus) (UniProt Q9R1A7); experiment: qHTS assay for small molecule activators of the rat pregnane X receptor (rPXR) signaling pathway (AID 651751; call rule not given here; also: 0% is about no effect); conditions: rPXR reporter cells, luciferase (One-Glo), 24 h
[4] = at 45.9 µM (top of the series), tumour line B
[5] = at 45.9 µM (top of the series), tumour line D
[6] = at 46 µM (top of the series), tumour line A
[7] = at 46.1 µM (top of the series), tumour line C
[8] = at 20 µM (top of the series), tumour line C
[9] = at 21.2 µM (top of the series), tumour line B
[10] = at 21.2 µM (top of the series), tumour line D
[11] = at 21.3 µM (top of the series), tumour line A

Nuclear receptor subfamily 1 group I member 2 (Rattus norvegicus), sequence (Q9R1A7 whole entry, looked up): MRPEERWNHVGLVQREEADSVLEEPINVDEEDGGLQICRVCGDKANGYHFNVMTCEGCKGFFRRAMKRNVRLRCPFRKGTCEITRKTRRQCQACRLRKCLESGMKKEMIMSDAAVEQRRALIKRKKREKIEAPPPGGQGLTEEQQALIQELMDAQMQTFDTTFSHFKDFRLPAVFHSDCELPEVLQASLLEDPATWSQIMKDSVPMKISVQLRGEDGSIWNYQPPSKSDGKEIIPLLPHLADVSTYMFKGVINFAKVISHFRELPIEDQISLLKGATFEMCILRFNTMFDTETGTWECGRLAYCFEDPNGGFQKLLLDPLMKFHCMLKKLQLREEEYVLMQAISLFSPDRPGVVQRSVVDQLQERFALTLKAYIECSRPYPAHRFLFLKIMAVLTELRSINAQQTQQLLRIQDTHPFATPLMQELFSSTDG

CC1(C)S[C@@H]2[C@H](NC(=O)Cc3ccccc3)C(=O)N2[C@H]1C(=O)O
activity, negative = cell killing [1, 4]: -9.27%
activity, negative = cell killing [1, 5]: -18.5%
activity, negative = cell killing [1, 6]: -18.5%
activity, negative = cell killing [1, 7]: -5.88%
Potency (astro): inactive

CN1C(=O)CN2CCc3ccccc3C2c2cc(Cl)ccc21 (centres undefined)
activity, negative = cell killing [1, 4]: -19.8%
activity, negative = cell killing [1, 5]: -13.4%
activity, negative = cell killing [1, 6]: -22.5%
activity, negative = cell killing [1, 7]: -33.9%
Potency (astro): inactive

Nc1ccn([C@H]2CS[C@@H](CO)O2)c(=O)n1
activity, negative = cell killing [1, 4]: -4.08%
activity, negative = cell killing [1, 5]: 8.01%
activity, negative = cell killing [1, 6]: -14.1%
activity, negative = cell killing [1, 7]: 0.221%
outcome [2]: inactive

CC[C@@H](C)CCCCC(=O)N[C@@H](CCNCS(=O)(=O)O)C(=O)N[C@H](C(=O)N[C@@H](CCNCS(=O)(=O)O)C(=O)N[C@H]1CCNC(=O)[C@H]([C@@H](C)O)NC(=O)[C@H](CCNCS(=O)(=O)O)NC(=O)[C@H](CCNCS(=O)(=O)O)NC(=O)[C@H](CC(C)C)NC(=O)[C@@H](CC(C)C)NC(=O)[C@H](CCNCS(=O)(=O)O)NC1=O)[C@@H](C)O (X3-[Dab(CH2SO3H)]T[Dab(CH2SO3H)][Dab][Dab(CH2SO3H)][dL]L[Dab(CH2SO3H)][Dab(CH2SO3H)]T; lactam 4-C)
activity, negative = cell killing [1, 4]: -7.01%
activity, negative = cell killing [1, 5]: 10.8%
activity, negative = cell killing [1, 6]: -16.2%
Potency (astro): inactive

COC(=O)C1=C(C#N)NC(C)=C(C(=O)OC(C)C)C1c1cccc([N+](=O)[O-])c1 (centres undefined)
activity, negative = cell killing [1, 4]: -5.18%
activity, negative = cell killing [1, 5]: -25.1%
Potency ([1]; tumour line A): 14.1 µM (active)
Potency (astro): inactive

C[C@H]1C[C@H]2[C@@H]3CCC4=CC(=O)C=C[C@]4(C)[C@@]3(F)[C@@H](O)C[C@]2(C)[C@@]1(O)C(=O)CO
activity, negative = cell killing [1, 4]: -16%
activity, negative = cell killing [1, 5]: -25%
activity, negative = cell killing [1, 6]: -24.5%
Potency (astro): inactive

CC1=CCC(C(C)(C)O)CC1 (centres undefined)
activity, negative = cell killing [1, 4]: -2.21%
activity, negative = cell killing [1, 5]: -4.36%
activity, negative = cell killing [1, 6]: -13.1%
activity, negative = cell killing [1, 7]: -3.81%
Potency (astro): inactive
max response [3]: -0.27%
outcome [2]: inactive

CO[C@H]1C[C@H](O[C@H]2[C@H](C)[C@@H](O[C@@H]3O[C@H](C)C[C@H](N(C)C)[C@H]3OC(C)=O)[C@@H](C)C[C@]3(CO3)C(=O)[C@H](C)[C@@H](OC(C)=O)[C@@H](C)[C@@H](C)OC(=O)[C@@H]2C)O[C@@H](C)[C@@H]1OC(C)=O
activity, negative = cell killing [1, 8]: -16.4%
activity, negative = cell killing [1, 9]: -6.68%
activity, negative = cell killing [1, 10]: -16.6%
activity, negative = cell killing [1, 11]: -20.4%
Potency (astro): inactive

CC(Oc1ccccc1)C(=O)N[C@@H]1C(=O)N2[C@@H]1SC(C)(C)[C@@H]2C(=O)O (some centres undefined)
activity, negative = cell killing [1, 8]: 1.64%
activity, negative = cell killing [1, 9]: -4.78%
activity, negative = cell killing [1, 10]: -2.95%
activity, negative = cell killing [1, 11]: 2.19%
Potency (astro): inactive

CO[C@H]1C=CO[C@@]2(C)Oc3c(C)c(O)c4c(O)c(c5c(nc6cc(C)ccn65)c4c3C2=O)NC(=O)/C(C)=C\C=C[C@H](C)[C@H](O)[C@@H](C)[C@@H](O)[C@@H](C)[C@H](OC(C)=O)[C@@H]1C
activity, negative = cell killing [1, 4]: -10.2%
activity, negative = cell killing [1, 5]: -26.2%
activity, negative = cell killing [1, 7]: -2.47%
Potency (astro): inactive

O=C1CSC2(CCN(CCCN3c4ccccc4Sc4ccc(Cl)cc43)CC2)N1
activity, negative = cell killing [1, 7]: -24.2%
Potency ([1]; tumour line A): 3.16 µM (active)
Potency ([1]; tumour line D): 20 µM (active)
Potency (astro): 25.1 µM (active)

CO/N=C(\C(=O)N[C@@H]1C(=O)N2C(C(=O)O)=C(CSc3cnns3)CS[C@H]12)c1csc(N)n1
activity, negative = cell killing [1, 4]: -0.235%
activity, negative = cell killing [1, 5]: 11.9%
Potency (astro): inactive

Nc1nc(N)c2nc(CNc3ccc(C(=O)N[C@@H](CCC(=O)O)C(=O)O)cc3)cnc2n1
activity, negative = cell killing [1, 4]: -5.27%
activity, negative = cell killing [1, 5]: 12.1%
activity, negative = cell killing [1, 6]: -19.6%
Potency (astro): inactive

CC[C@@]1(O)C(=O)OCc2c1cc1n(c2=O)Cc2cc3c([N+](=O)[O-])cccc3nc2-1
Potency (astro): 1.26 µM (active)

CO[C@H]1C[C@@H]2CC[C@@H](C)[C@@](O)(O2)C(=O)C(=O)N2CCCC[C@H]2C(=O)O[C@H]([C@H](C)C[C@@H]2CC[C@@H](OCCO)[C@H](OC)C2)CC(=O)[C@H](C)/C=C(\C)[C@@H](O)[C@@H](OC)C(=O)[C@H](C)C[C@H](C)/C=C/C=C/C=C/1C
Potency (astro): 25.1 µM (active)

O=C1C(=O)c2ncccc2-c2cccnc21
Potency (astro): 0.562 µM (active)

COC(C(=O)C(O)C(C)O)C1Cc2cc3cc(OC4CC(OC5CC(O)C(O)C(C)O5)C(O)C(C)O4)c(C)c(O)c3c(O)c2C(=O)C1OC1CC(OC2CC(OC3CC(C)(O)C(O)C(C)O3)C(O)C(C)O2)C(O)C(C)O1 (centres undefined)
Potency (astro): 0.355 µM (active)

COc1cc([C@@H]2c3cc4c(cc3[C@@H](O[C@@H]3O[C@@H]5CO[C@@H](C)O[C@H]5[C@H](O)[C@H]3O)[C@H]3COC(=O)[C@H]23)OCO4)cc(OC)c1O
activity, negative = cell killing [1, 5]: -20.4%
activity, negative = cell killing [1, 7]: -16.4%
Potency (astro): inactive

O=C(Nc1cccc(C(F)(F)F)c1)c1cc(Br)cc(Br)c1O
Potency (astro): 2.51 µM (active)

CC(C(=O)O)c1ccc(N2Cc3ccccc3C2=O)cc1 (centres undefined)
Potency (astro): 10 µM (active)

Cc1cc(/C=C/c2ccc3cc(N(C)C)ccc3[n+]2C)c(C)n1-c1ccccc1
activity, negative = cell killing [1, 8]: -11.8%
Potency (astro): 11.2 µM (active)

CO[C@H](C(=O)[C@@H](O)[C@@H](C)O)C1Cc2cc3cc(O[C@H]4C[C@@H](O[C@H]5C[C@@H](O)[C@H](O)[C@@H](C)O5)[C@@H](O)[C@@H](C)O4)c(C)c(O)c3c(O)c2C(=O)[C@H]1O[C@H]1C[C@@H](O[C@H]2C[C@@H](O[C@H]3C[C@](C)(O)[C@H](O)[C@@H](C)O3)[C@H](O)[C@@H](C)O2)[C@H](O)[C@@H](C)O1 (some centres undefined)
Potency (astro): 0.112 µM (active)

CC[C@@H](C(=O)O)[C@@H]1O[C@@H]([C@@H](C)[C@H](O)[C@H](C)C(=O)[C@H](CC)[C@H]2O[C@]3(C=C[C@@H](O)[C@]4(CC[C@@](C)([C@H]5CC[C@](O)(CC)[C@H](C)O5)O4)O3)[C@H](C)C[C@@H]2C)[C@@H](C)C[C@@H]1C
Potency (astro): 0.794 µM (active)

COc1cc(-c2ccc(-[n+]3nc(-c4ccccc4)nn3-c3ccc([N+](=O)[O-])cc3)c(OC)c2)ccc1-[n+]1nc(-c2ccccc2)nn1-c1ccc([N+](=O)[O-])cc1
Potency (astro): 3.55 µM (active)

C#C[C@]1(O)CC[C@H]2[C@@H]3CCC4=CCCC[C@@H]4[C@H]3C(=C)C[C@@]21CC
Potency (astro): 35.5 µM (active)
